Bioassay records deposited in PubChem by several laboratories.
Beta cell apopt: beta cell apoptosis inhibition. protection from apoptosis, % (test concentration not listed). 300,000 compounds, 0.8% hits. INS-1E cytokine-induced death, ATP luminescence, 48 h; percent of positive-control rescue, neutral wells zero;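 active means Every replicate reaches about 75%, or at least half do and their mean reaches it too, limit read from the data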;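 further: 0% = cytokine-treated negative control wells and 100% = positive control rescue; higher means more ATP so stronger rescue from cytokine killing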
PP5 primary: blocks human protein phosphatase 5 activity; purified PP5c, OMFP substrate fluorescence; inhibition, % at 6.7 µM; 320,000 compounds, 0.18% hits; AID 1987;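 active means inhibition above the campaign's mean inhibition across all tested compounds plus 3 SD, cut at about 9.5% in these data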;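 further: 0% = DMSO only and 100% = 100 µM cantharidin control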
PP1 counter: blocks human PP1-alpha phosphatase, a PP5 counter-screen | P62136 | purified PP1alpha, OMFP fluorescence | inhibition, % at 6.7 µM | 320,000 compounds, 0.9% hits;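 active means inhibition above the mean inhibition of all tested compounds plus 3 SD, computed separately for each screening campaign, cut at about 15% in these data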
CSC inhib: cancer stem cell inhibition | cancer stem cell-like cells viability, luminescence | 300,000 compounds, 1.1% hits | AID 2717 | inhibition, % at 7.5 µM; in the data active means inhibition above about 75%; tested in HMLE shEcad cells
Mdm2-MdmX inh: disrupts the human Mdm2-MdmX interaction. O15151+Q00987. SaOS-2 split-luciferase Mdm2/MdmX complementation, luminescence. inhibition, % at 8 µM. 330,000 compounds, 3% hits;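 active means inhibition of at least 50% at 8 µM in the primary screen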
Calb FLC: affects C. albicans growth with fluconazole; C. albicans CaCi-2 (fluconazole-resistant clinical isolate) + fluconazole, Alamar Blue growth, 48 h; growth inhibition, % (concentration not given with the values); 300,000 compounds, 0.57% hits; AID 1979;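 active means growth inhibition above about 58% in most replicates, limit read from the data, passing the limit was not always enough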;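 further: all wells also contain fluconazole at 8 µg/ml as a sub-toxic cotreatment; 0% = median of DMSO wells and 100% = median of geldanamycin control wells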
Mdm2 MdmX conf: human Mdm2/MdmX binding inhibition, confirmed; shares compounds with Mdm2-MdmX inh; luminescent assay; inhibition, % at 8 µM; 10,000 compounds, 55% hits; AID 489028; in the data active means inhibition above about 40%
Full FLuc ctr: counter-screen for Mdm2/MdmX inhibitors: full-length luciferase; 6,200 compounds, 77% hits; inhibition, % at 8 µM; SaOS-2 full-length luciferase counterscreen, luminescence; AID 504607; shares compounds with Mdm2-MdmX inh;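 active means mean inhibition at 8 µM reaching about 37%, which flags the compound as non-specific, limit read from the data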;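 further: p53-null SaOS-2 cells with luciferase driven by a doxycycline-inducible promoter; compound on cells about two nights before reading with doxycycline added after day one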
* = called active by the depositor; x = no result given. An excerpt weighted towards active compounds, which were near 4.9% of everything screened.

SMILES | Beta cell apopt | PP5 primary | PP1 counter | CSC inhib | Mdm2-MdmX inh | Calb FLC | Mdm2 MdmX conf | others
CCOc1ccc(-c2nnn(CC(=O)Nc3cc(OC)ccc3OC)n2)cc1OCC | -5.8 | 0.8 | 0.5 | -11.5 | 0.4 | -1.9 | x
O=C(COC(=O)CCSc1ccc(Cl)cc1)NCc1ccco1 | -8.9 | -0.3 | 0.8 | -1.7 | -14.4 | 26.5 | x
O=C(O)Cc1ccc(O)c(O)c1 | -5.0 | 0.3 | -4.5 | -5.6 | 7.8 | -10.1 | x
Cc1ccc(F)cc1NC(=O)c1ccc(NS(=O)(=O)c2ccc(Br)s2)cc1 | -2.7 | -5.1 | 4.6 | 15.9 | -1.3 | 15.5 | x
Cc1nc2c(-c3ccccc3)cnn2c(N)c1-c1ccccc1 | 5.9 | x | x | 28.2 | 82.9* | 2.3 | 77.3* | Full FLuc ctr=147.8*
Cc1cc(N2CCN(c3ccc([N+](=O)[O-])c4cccnc34)CC2)c2ccccc2n1 | 8.7 | 2.7 | 1.1 | 2.3 | 94.5* | -57.6 | 80.4* | Full FLuc ctr=55.5*
Cn1ncc([N+](=O)[O-])c1C(=O)N1CCCCCC1 | x | x | x | x | 14.6 | -1.4 | x
CCC(CC)NCc1ccc2c(c1)c1ccccc1n2CC | 7.7 | -0.4 | -3.1 | 9.4 | 56.6* | -16.3 | 43.2* | Full FLuc ctr=64.8*
O=C(COc1ccccc1[N+](=O)[O-])Nc1ccc(NC(=O)c2cc3ccccc3o2)cc1 | -1.5 | 1.5 | 0.0 | -2.5 | 54.2* | -2.9 | 30.9 | Full FLuc ctr=71.0*
CN=C1c2c(-c3ccccc3)c3cc(OC)ccc3n2CCN1C | -4.1 | 0.3 | 0.2 | -6.4 | 50.7* | -19.6 | 21.4
COc1cc(OC)cc(C(=O)N[C@H](C(=O)Nc2c(C)n(C)n(-c3ccccc3)c2=O)C(C)C)c1 | -0.7 | x | x | -16.7 | 10.3 | x | x
Cc1nc2ccccn2c1C(=O)NN=C1C2CC3CC(C2)CC1C3 | 0.5 | 3.3 | -4.5 | 5.1 | -3.5 | -6.6 | x
CCn1c(/C=C/c2c(C)[nH]c3ccccc23)nc2ccccc2c1=O | 2.1 | 2.2 | 2.0 | -16.3 | 44.1 | 1.0 | x
COc1cc(NC(=O)c2cc3ccccc3cc2OC)ccc1NC(=O)c1cccs1 | 18.6 | 4.1 | -1.3 | 2.9 | 58.0* | -10.6 | 57.4* | Full FLuc ctr=90.4*
Cc1ccc(S(=O)(=O)/N=C2\C=C(Nc3ccc(O)cc3)C(=O)c3ccccc32)cc1 | 119.9* | x | x | 132.5* | 95.1* | x | 89.2* | Full FLuc ctr=4.6
CCC(C)Oc1ccc(C(=O)Nc2ccc(CN3CCOCC3)cc2)cc1 (stereo not drawn) | x | x | x | x | 2.6 | 9.7 | x
Cc1ccc(N/N=C2\CC(=O)c3ccccc32)cc1Cl | 31.2 | 3.9 | -0.1 | 76.8* | 57.9* | -3.3 | 6.1
COC(=O)C1=C(C)N(Cc2ccccc2)C(=NCCc2cccnc2)N[C@H]1c1ccc(Br)cc1 | 2.3 | x | x | -4.4 | 85.4* | x | 46.6* | Full FLuc ctr=53.8*
Cc1cc(SCC(=O)N/N=C/c2ccccc2C(=O)O)c(C)cc1Br | 1.2 | 0.4 | -1.7 | -7.4 | -8.2 | 3.7 | x
Cc1cc(Oc2nc3c(C)cccn3c(=O)c2/C=C(\C#N)S(=O)(=O)c2ccc(Cl)cc2)ccc1Cl | 44.4 | -2.4 | -1.6 | 46.5 | 56.7* | -4.6 | -1.2
CCC(CC)C1C(C#N)=C(N)Oc2n[nH]c(C)c21 (stereo not drawn) | -3.8 | -0.8 | -4.3 | 11.9 | 51.8* | -9.5 | 2.8
CCN1CCc2c(sc(NC(=O)c3ccc(S(=O)(=O)N(C)c4ccccc4)cc3)c2C(=O)NC)C1 | 6.4 | 2.4 | 3.8 | 42.1 | 58.6* | -1.4 | 32.8
O=C(Nc1cccnc1)c1ccc(C(=O)Nc2cccnc2)cc1 | -1.3 | -2.0 | -0.3 | x | 38.5 | -7.3 | x
Cc1ccc(Nc2cc(C)nc3ncnn23)c(Cl)c1 | 2.9 | -1.7 | -0.4 | x | 28.5 | 1.0 | x
O=C(Nc1ccc2c(c1)OCCO2)c1ccccc1F | 1.4 | -0.6 | 0.2 | 0.0 | -23.9 | -13.2 | x
Cc1ccc(S(=O)(=O)/N=C(/c2ccccc2)N2CCOCC2)cc1 | -2.4 | 4.0 | -0.8 | -27.4 | -6.4 | -10.5 | x
